Calls of active or inactive are those of the source. Calls follow the shape of the full dose curve.
Experiment: qHTS drug screen for cell cycle checkpoint inhibitors in PARPi-resistant BRCA-mutant ovarian cancer cell lines. (AID 1963452)
Conditions: PEO1/OlaR viability, CellTiter-Glo luminescence, 96 h, stronger effect = lower value
Text: Women's Malignancies Branch, Center for Cancer Research (CCR),
National Cancer Institute (NCI), National Institutes of Health (NIH), Bethesda, MD
Poly (ADP-ribose) polymerase inhibitors (PARPis) have changed the treatment paradigm in breast cancer gene (BRCA) - mutant high-grade serous ovarian carcinoma (HGSC). However, most patients eventually develop resistance to PARPis, highlighting an unmet need for improved therapeutic strategies. Using high-throughput drug screens, we identified ataxia telangiectasia and rad3-related protein/checkpoint kinase 1 (CHK1) pathway inhibitors as cytotoxic and further validated the activity of the CHK1 inhibitor (CHK1i) prexasertib in PARPi-sensitive and -resistant BRCA-mutant HGSC cells and xenograft mouse models. CHK1i monotherapy induced DNA damage, apoptosis, and tumor size reduction. We then conducted a phase 2 study (NCT02203513) of prexasertib in patients with BRCA-mutant HGSC. The treatment was well tolerated but yielded an objective response rate of 6% (1 of 17; one partial response) in patients with previous PARPi treatment. […] BRCA reversion mutation in previously PARPi-treated BRCA-mutant patients was not associated with resistance to CHK1i.
Among others, 1082 oncology drugs, both approved and investigational, were prioritized based on their status in clinical trial development. […] Drugs with average Z-AUC values less than -1.0 in all three cell lines were classified as "hits" resulting in 151 oncology drug hits. The screen also confirmed cross-resistance between olaparib and other PARPis (rucaparib, niraparib, and talazoparib) in PARPi-resistant PEO1/OlaR and PEO4.
[1] G. L. Lin, K. M. Wilson, M. Ceribelli, B. Z. Stanton, P. J. Woo, S. Kreimer, E. Y. Qin, X. Zhang, J. Lennon, S. Nagaraja, P. J. Morris, M. Quezada, S. M. Gillespie, D. Y. Duveau, A. M. Michalowski, P. Shinn, R. Guha, M. Ferrer, C. Klumpp-Thomas, S. Michael, C. McKnight, P. Minhas, Z. Itkin, E. H. Raabe, L. Chen, R. Ghanem, A. C. Geraghty, L. Ni, K. I. Andreasson, N. A. Vitanza, K. E.Warren, C. J. Thomas, M. Monje, Therapeutic strategies for diffuse midline glioma from high-throughput combination drug screening. Sci. Transl. Med. 11, (2019).
[2] T. M. Yamamoto, A. McMellen, Z. L. Watson, J. Aguilera, R. Ferguson, E. Nurmemmedov, T. Thakar, G. L. Moldovan, H. Kim, D. M. Cittelly, A. M. Joglar, E. P. Brennecke, H. Wilson, K. Behbakht, M. J. Sikora, B. G. Bitler, Activation of Wnt signaling promotes olaparib resistant ovarian cancer. Mol. Carcinog. 58, 1770 - 1782 (2019).
PROTOCOL TABLE (as described by Inglese J, Shamu CE and Guy RK. 2007)
SEQUENCE No. (e.g., 1, 2, 3, etc.); […] (e.g., Cells, Incubation, Reagent, etc.); VALUE; DESCRIPTION.
1; Compounds; 20nL; 1536-well white tissue culture-treated plates.
2; Cells; 5 uL; PEO1, PEO4, and PEO1/OlaR cells at 600 cells per well.
3; Incubation; 96 hr; 37C, 95% humidity, 5% CO2.
4; Reagent; 3 uL; CellTiter-Glo (Promega).
5; Incubation; 15 min; room temperature.
6; Detection; Luminescence, PHERAstar (BMG Labtech) plate reader.
NOTES (numbers refer to Sequence numbers above)
1. MIPE 5.0 compounds were acoustically dispensed by Echo Acoustic Liquid Handler (Beckman Coulter Life Sciences). Each compound was plated at an 11-point concentration range with 1:3 dilution. Bortezomib, a proteasome inhibitor (final concentration, 20 uM), was used as a positive.
2. PEO1, PEO4, and PEO1/OlaR were trypsinized and dispensed in 5 uLof growth medium using a Multidrop Combi dispenser at a density of 600 cells per well to allow compounds to be present during the exponential growth phase.
3. Plates were incubated for 96 hours at standard incubator conditions and covered by a stainless steel gasketed lid to prevent evaporation.
4. Three microliters of CellTiter-Glo (Promega) were added to each well.
5. Plates were incubated at room temperature for 15 min with a stainless-steel lid in place.
6. Luminescence readings were taken using PHERAstar (BMG Labtech). […]

[1] = measured here: PEO1 parental Z-AUC

Q: Which results are given for `CC(C)c1ccc2oc3nc(N)c(C(=O)O)cc3c(=O)c2c1`?
A: Z-AUC: -0.387 (inactive); Z-AUC [1]: 0.341; Z-AUC (measured here: PEO4 Z-AUC): 0.263

Q: For `O=C(O)c1cccc(-c2noc(-c3ccccc3F)n2)c1`, which Z-AUC is on record?
A: The Z-AUC was 0.225 (inactive).

Q: And the Z-AUC [1]?
A: The Z-AUC was 0.852.

Q: And the Z-AUC (measured here: PEO4 Z-AUC)?
A: The Z-AUC was 1.3.

Q: For `COc1cc2c(cc1OC)C1CC(=O)C(CC(C)C)CN1CC2` (configuration not stated), which Z-AUC is on record?
A: Its Z-AUC is 0.0378 (inactive).

Q: What about the Z-AUC [1] of the same compound?
A: Its Z-AUC is 0.296.

Q: What about the Z-AUC (measured here: PEO4 Z-AUC) of the same compound?
A: Its Z-AUC is 0.889.

Q: Which Z-AUC does the source give for `Nc1ccn([C@@H]2O[C@H](CO)[C@@H](O)C2O)c(=O)n1` (some centres not stated) here?
A: Its Z-AUC is -1.18 (inactive).

Q: What about the Z-AUC [1] of the same compound?
A: The Z-AUC was -1.27.

Q: And the Z-AUC (measured here: PEO4 Z-AUC)?
A: The Z-AUC was -0.431.

Q: Which Z-AUC does the source give for `N[C@@H](Cc1cc(I)c(Oc2cc(I)c(O)c(I)c2)c(I)c1)C(=O)O` here?
A: Its Z-AUC is -1.16 (inactive).

Q: And the Z-AUC [1]?
A: Its Z-AUC is -0.336.

Q: And the Z-AUC (measured here: PEO4 Z-AUC)?
A: Its Z-AUC is -0.169.

Q: With `Clc1ccc2c(N3CCN(CCCN4CCN(c5ccnc6cc(Cl)ccc56)CC4)CC3)ccnc2c1` as the compound, how does the Z-AUC read?
A: The Z-AUC was 0.751 (inactive).

Q: What about the Z-AUC [1] of the same compound?
A: The Z-AUC was 0.492.

Q: What about the Z-AUC (measured here: PEO4 Z-AUC) of the same compound?
A: The Z-AUC was 0.795.

Q: With `CC[C@]1(O)C[C@H]2CN(CCc3c([nH]c4ccccc34)[C@@](C(=O)OC)(c3cc4c(cc3OC)N(C=O)[C@H]3[C@@](O)(C(=O)OC)[C@H](OC(C)=O)[C@]5(CC)C=CCN6CC[C@]43[C@@H]65)C2)C1` as the compound, how does the Z-AUC read?
A: Its Z-AUC is -0.637 (inactive).

Q: And the Z-AUC [1]?
A: Its Z-AUC is -1.14.

Q: And the Z-AUC (measured here: PEO4 Z-AUC)?
A: Its Z-AUC is -1.16.

Q: With `O=c1cc(N2CCOCC2)oc2c(-c3ccccc3)cccc12` as the compound, how does the Z-AUC read?
A: Its Z-AUC is 0.98 (inactive).

Q: What about the Z-AUC [1] of the same compound?
A: Its Z-AUC is 0.743.

Q: What about the Z-AUC (measured here: PEO4 Z-AUC) of the same compound?
A: The Z-AUC was 0.809.

Q: Which Z-AUC does the source give for `CN(C)c1ccc2nc3ccc(=[N+](C)C)cc-3sc2c1` here?
A: The Z-AUC was -0.652 (inactive).

Q: And the Z-AUC [1]?
A: Its Z-AUC is -0.738.

Q: What about the Z-AUC (measured here: PEO4 Z-AUC) of the same compound?
A: The Z-AUC was -0.606.

Q: For `CCOC(=O)c1c(C)n(C)c2ccc(O)cc12`, which Z-AUC is on record?
A: The Z-AUC was 1.13 (inactive).

Q: What about the Z-AUC [1] of the same compound?
A: The Z-AUC was 0.765.

Q: What about the Z-AUC (measured here: PEO4 Z-AUC) of the same compound?
A: Its Z-AUC is 0.891.

Q: With `C[C@@H](N)C1CCC(C(=O)Nc2ccncc2)CC1` (some centres not stated) as the compound, how does the Z-AUC read?
A: The Z-AUC was 0.275 (inactive).

Q: And the Z-AUC [1]?
A: The Z-AUC was 0.543.

Q: What about the Z-AUC (measured here: PEO4 Z-AUC) of the same compound?
A: Its Z-AUC is 0.552.

Q: With `Cc1nc(-c2ccc(OCC(C)C)c(C#N)c2)sc1C(=O)O` as the compound, how does the Z-AUC read?
A: The Z-AUC was 0.79 (inactive).

Q: And the Z-AUC [1]?
A: The Z-AUC was 0.0163.

Q: What about the Z-AUC (measured here: PEO4 Z-AUC) of the same compound?
A: Its Z-AUC is 0.327.

Q: For `NCCCCNCCCN`, which Z-AUC is on record?
A: Its Z-AUC is 0.434 (inactive).

Q: What about the Z-AUC [1] of the same compound?
A: Its Z-AUC is 1.13.

Q: What about the Z-AUC (measured here: PEO4 Z-AUC) of the same compound?
A: The Z-AUC was 0.641.

Q: With `O=c1oc2cc(O)ccc2s1` as the compound, how does the Z-AUC read?
A: The Z-AUC was 0.214 (inactive).

Q: What about the Z-AUC [1] of the same compound?
A: The Z-AUC was 0.00456.

Q: What about the Z-AUC (measured here: PEO4 Z-AUC) of the same compound?
A: Its Z-AUC is 1.28.

From PubChem BioAssay (NCATS)
